# A selection: hits, their analogues and other compounds. The true share with any hit is near 19%.
# uPA surface inh = qHTS for Inhibitors of Cell Surface uPA Generation | cell surface uPA generation assay, qHTS | Potency, µM (doses to about 38.3 µM), for the others: at the top dose activity change, negative = inhibition, hits mostly inhibitors | 0.31% of 330,000 active | AID 540303, 2011; active means well fitted inhibition curve with a large enough effect; inconclusive means small, poorly fitted or top-dose-only effect; inactive means no such curve, though single readings can be large or run the other way; tested in mouse RAW 264.7 cells; further: potency means the concentration at half of the fitted maximal effect; nearly all actives have a fitted effect of over 55% in size
# HT1080NT lethal = qHTS for induction of synthetic lethality in tumor cells producing 2HG: qHTS for the HT-1080-NT fibrosarcoma cell line. HT-1080-NT fibrosarcoma viability, CellTiter-Glo ATP luminescence, 48 h. Potency, µM (top dose mostly 46.1 µM), for inactives: at the highest dose activity, negative = less viability, usual class: cytotoxic. 1.6% of 360,000 active. AID 686970, 2013;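 further: NT is the 2HG producing partner of a matched IDH1 knockdown line; potency means the concentration at half of the fitted maximal effect; 0% = DMSO-treated cells and -100% = media-only wells without cells; nearly all actives have a fitted effect of over 55% in size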
#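 750 cells/well, RPMI + 5% FBS; 2 h settle, compound pin-transfer, 48 h at 37 degrees C. CellTiter-Glo 10 min RT, luminescence. Normalized to DMSO and media-only wells.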
# IL1B secr inh = qHTS for Inhibitors of Inflammasome Signaling: IL-1-beta AlphaLISA Primary Screen; THP-1 LPS/ATP IL-1B secretion, AlphaLISA, 16 h; active compounds read low; AID 743279, 2014; 4.7% of 360,000 active; activity change, % at 57.5 µM; in the data active means activity change below about -50%; inconclusive means mostly about -30% to -49%
#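 THP-1 cells pretreated 1 hr with compounds (up to 57.5 uM final), then stimulated with LPS (250 ng/mL final) plus ATP (1.25 mM final); secreted IL-1B measured by AlphaLISA after 16 hr, decreased signal indicating inhibition.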
# DT40 TDP1 CPT = qHTS for Inhibitors of human tyrosyl-DNA phosphodiesterase 1 (TDP1): qHTS in cells in presence of CPT; AID 686979, 2013; Potency, µM (titrated, usually from 46.2 µM), without a hit: top-dose activity change, negative = growth inhibition, usual class: inhibitors; 12% of 420,000 active; chicken DT40 Tdp1-/-;hTDP1 cells + 20 nM CPT, ATP luminescence, 48 h; further: potency means the concentration at half of the fitted maximal effect; nearly all actives have a fitted effect of over 55% in size
#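 Chicken DT40 Tdp1-/- cells stably complemented with human TDP1 were seeded at 400 cells/well in medium containing 20 nM camptothecin, exposed to pin-transferred compounds, and grown at 37 °C for at least 48 hr. Viability was read as ATP luminescence.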
# DT40 TDP1 no CPT = qHTS for Inhibitors of human tyrosyl-DNA phosphodiesterase 1 (TDP1): qHTS in cells in absence of CPT | DT40 Tdp1-/- hTDP1 cells, no CPT, ATP luminescence, 48 h | Potency, µM (doses to about 46.2 µM), for inactives: at the top dose activity change, negative = growth inhibition, hits mostly inhibitors | 15% of 420,000 active | AID 686978, 2013; further: potency means the concentration at half of the fitted maximal effect; nearly all actives have a fitted effect of over 55% in size
#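 Readout: luminescence from CellTiter-Glo after 30 min in the dark at RT. Cells: DT40 Tdp1-/- with stable hTDP1, 400/well. Exposure: compounds alone, ≥48 hr, 37 °C.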
# HT1080 IDH1KD tx = qHTS for induction of synthetic lethality in tumor cells producing 2HG: qHTS for the HT-1080-IDH1KD cell line | AID 686971, 2013 | HT-1080 IDH1 knockdown viability, ATP luminescence, 48 h | Potency, µM (highest dose often 46.1 µM), for inactives: at the top dose activity, negative = toxicity, most hits filed as cytotoxic | 2% of 360,000 active;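 further: potency means the concentration at half of the fitted maximal effect; 0% = DMSO wells and -100% = cell-free medium wells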
#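 Assay cells: HT-1080 with IDH1 knockdown, 750 per well, RPMI/5% FBS. Exposure: 48 h at 37 °C following 2 h pre-incubation. Read: CellTiter-Glo luminescence; fitted concentration-response, curve class assigned.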
# An asterisk follows results filed as active; u = inconclusive; x = not tested or not shown; [ ] = another dose, or the depositor's remark. Unless noted, the call rests on the fitted dose curve; in most records, active means well fitted curve in the direction sought with a large enough effect; inconclusive means small, poorly fitted or top-dose-only effect, or another doubt; inactive means no such curve, though single readings can be large; an effect the other way counts as inactive or inconclusive. Unless noted, on the % scale 0 is the no-effect control and ±100 the full control effect.
SMILES,uPA surface inh,HT1080NT lethal,IL1B secr inh,DT40 TDP1 CPT,DT40 TDP1 no CPT,HT1080 IDH1KD tx
S=C(Nc1ccccn1)c1ccccn1,-9.2%,u,19.6,0.92µM*,0.92µM*,u
COCCNC(=O)Cn1nc(-c2ccc(C)cc2)ccc1=O,-2.6%,0.2%,-14.1,3.1%,-6.4%,-1.7%
COc1ccc(N2CC(NC(=O)/C=C\c3ccccc3)CC2=O)cc1 (stereo not drawn),x,x,x,-2.3%,-9.5%,x
CCOC(=O)c1cnc(-n2nc(C)cc2C)nc1NCCc1ccccc1,0.5%,10.8%,18.2,6.51µM*,5.17µM*,5.0%
NC(=O)CC(NC(=O)Cc1ccc(Br)cc1)c1ccc(N2CCC(Cc3ccccc3)CC2)c([N+](=O)[O-])c1 (stereo not drawn),-21.1%,u,0.0,u,23.1µM*,u
CN1CCN(c2ccc(NC(=S)NC(=O)c3cccc4c(Cl)cccc34)cc2)CC1,1.6%,14.4%,10.9,16.4µM*,u,1.4%
CCOC(=O)CNc1nc(Cl)nc(N2CCCCC2)n1,-0.8%,4.8%,3.4,3.1%,-4.2%,3.7%
COc1ccc(-n2c(=O)c(-c3cccs3)nc3cnc(Oc4ccccc4)nc32)cc1,x,x,x,2.0%,-16.3%,x
CCOC(=O)Cc1c(C)nc2c(-c3ccccc3)c(C)[nH]n2c1=O,5.5%,3.5%,0.0,-9.0%,u,u
Cc1noc(C)c1C(=O)N1CCC[C@@]2(CCN(Cc3cc(C(F)(F)F)cc(C(F)(F)F)c3)C2)C1,x,x,x,-8.5%,u,x
CCc1ccc(Nc2ccc3nonc3c2[N+](=O)[O-])cc1,-2.2%,-1.6%,-17.7,-6.6%,u,-2.6%
Cc1cc(N=NC(=O)c2ccccc2O)c2ccccc2c1O,-7.7%,u,0.0,16.4µM*,18.4µM*,u
CC(OC(=O)CC1CCCCC1)C(=O)Nc1ccc(F)cc1 (stereo not drawn),-2.9%,-2.4%,-1.6,-22.6%,u,0.6%
COc1ccc(Cc2c(-c3ccc(F)cc3)nc3c4ccccc4ccn23)c(C)c1,x,-41.1%,5.6,u,u,u
Cc1ccc(-c2c[n+](CC(=O)Nc3ccc(C)cc3C)c3n2CCC3)cc1,-1.7%,-10.9%,-72.6*,u,14.6µM*,-16.1%
Cc1cc(C(=O)COc2cccc(-n3cnnn3)c2)c(C)n1-c1ccccc1,-6.4%,-13.0%,u,23.1µM*,20.6µM*,-28.8%
O=C1CC(c2c(Cl)cccc2Cl)c2c(ccc3ccccc23)N1 (stereo not drawn),x,x,x,u,25.9µM*,x
O=C(CN1CCN(S(=O)(=O)c2ccccc2)CC1)Nc1ccc(Cl)c([N+](=O)[O-])c1,-9.1%,-6.5%,-18.4,20.6µM*,23.1µM*,-13.9%
O=c1cnc2ccccc2n1Cc1ccccc1,x,-6.2%,-7.0,-7.6%,u,-5.3%
COCCC1CCCCN1C(=O)c1cc(COc2ccc(C)nc2)on1 (stereo not drawn),u,20.6µM*,u,20.6µM*,23.1µM*,-9.8%
Cc1occc1C(=O)N=Nc1c(O)n(C)c2ccccc12,-11.1%,-2.3%,-1.2,-10.7%,u,-2.9%
COc1cccc(S(=O)(=O)NCc2ccc(C(=O)N3CCN(Cc4ccccc4)CC3)cc2)c1,-10.0%,-8.6%,-67.4*,u,-23.8%,-22.8%
COc1ccccc1NC(=O)Nc1nc(CC(=O)NCc2c(F)cccc2F)cs1,0.2%,10.7%,-10.6,u,20.6µM*,8.5%
O=C(c1ccc(Br)s1)N1CCN(C/C=C/c2ccccc2)CC1,x,-1.9%,-7.9,u,u,-24.7%
CC1CCCN(c2ccc3nncn3n2)C1 (stereo not drawn),1.9%,-0.3%,10.3,-13.5%,2.3%,8.9%
SMILES,uPA surface inh,HT1080NT lethal,IL1B secr inh,DT40 TDP1 CPT,DT40 TDP1 no CPT,HT1080 IDH1KD tx
COc1ccc(N2C(=O)CC(SCC(=O)O)C2=O)cc1 (stereo not drawn),-2.8%,4.2%,-22.5,-27.5%,-21.5%,14.2%
CCNC(=O)NC(=O)C(C)Sc1nc2ccccc2n1CC(C)C (stereo not drawn),3.0%,-9.0%,5.9,18.4µM*,16.4µM*,-9.5%
CCNC(=O)c1ccc(C)c(-n2c(C)nc3cccnc32)c1,x,x,x,4.1%,-0.7%,x
CCc1ccc(CNC(=O)C2CCCN(S(=O)(=O)c3ccc4c(ccn4C)c3)C2)cc1 (stereo not drawn),x,x,x,20.6µM*,14.6µM*,x
O=C(O)Cc1cccc(=O)c(O)c1C(=O)O,11.0%,-0.4%,6.6,4.3%,-1.8%,-1.9%
Cc1cccc(N2CCN(C(=O)CCNS(=O)(=O)c3cccs3)CC2C)c1 (stereo not drawn),-1.5%,-17.9%,22.5,u,20.6µM*,-19.5%
Cc1ccc(C2(c3noc(CN4CCC(c5ccncc5)CC4)n3)CCCC2)cc1,-4.3%,u,-25.0,13µM*,18.4µM*,u
O=C1c2ccccc2C(=O)N1CCCCSc1nc2ccccc2c(=O)n1CCCN1CCOCC1,4.7%,-18.0%,u,u,u,-17.1%
Cc1ccc(N=N/C(=C\O)C(=O)c2ccncc2)cc1,-6.1%,25.9µM*,-6.8,u,u,16.4µM*
CCOc1ccc(-c2cnc3n2CCCCC3)cc1,-2.2%,16.4%,-17.7,u,-25.5%,13.6%
CC1(C(=O)NS(=O)(=O)c2ccccc2)CCN1C(=O)CCc1ccc(Cl)cc1Cl (stereo not drawn),x,6.1%,20.9,-9.9%,-0.4%,11.9%
Fc1ccccc1/C=N/Nc1nc2ccccc2o1,1.8%,23.3%,-9.0,u,-1.9%,21.7%
Cc1c(O)ccc2c(CN3CCN(Cc4ccccc4)CC3)cc(=O)oc12,-6.9%,-6.8%,17.2,-29.1%,-19.9%,4.5%
Cc1ccc(C)c(N2CCN(C(=O)Cn3c(C)c4cnn(-c5ccccc5)c(=O)c4c3C)CC2)c1,x,x,x,5.17µM*,2.91µM*,x

# Bioassay records (PubChem)
